Broadly, the AC50 is the midpoint of the concentration-response curve, whichever way the signal moves.

Out of some 16,000 compounds screened, about 5,800 (36%) were called active. Not shown: some 23% with an inconclusive outcome. The list shows a part of the results. A number with no mark means an inactive call. Calls follow the shape of the dose curve; as a rule, active = well fitted curve in the direction sought with a large enough effect; inconclusive = small, poorly fitted or top-dose-only effect, or effect the other way; inactive = no such curve, though single readings can be large or run the other way.

These results are taken from PubChem BioAssay AID1851 (National Center for Advancing Translational Sciences (NCATS), 2009).
% is scaled to controls: 0 for no effect and ±100 for the full control effect.

In this experiment the target is Cytochrome P450 2C19 (Homo sapiens) (UniProt P33261). Kind of experiment: Cytochrome panel assay with activity outcomes. The settings on record: recombinant CYP, pro-luciferin dealkylation, luminescence, p450-cyp2c19; series mostly up to 57.1 µM; activity, negative = inhibition: at the top concentration.
Sequence of Cytochrome P450 2C19 (Homo sapiens) (P33261 whole entry, looked up): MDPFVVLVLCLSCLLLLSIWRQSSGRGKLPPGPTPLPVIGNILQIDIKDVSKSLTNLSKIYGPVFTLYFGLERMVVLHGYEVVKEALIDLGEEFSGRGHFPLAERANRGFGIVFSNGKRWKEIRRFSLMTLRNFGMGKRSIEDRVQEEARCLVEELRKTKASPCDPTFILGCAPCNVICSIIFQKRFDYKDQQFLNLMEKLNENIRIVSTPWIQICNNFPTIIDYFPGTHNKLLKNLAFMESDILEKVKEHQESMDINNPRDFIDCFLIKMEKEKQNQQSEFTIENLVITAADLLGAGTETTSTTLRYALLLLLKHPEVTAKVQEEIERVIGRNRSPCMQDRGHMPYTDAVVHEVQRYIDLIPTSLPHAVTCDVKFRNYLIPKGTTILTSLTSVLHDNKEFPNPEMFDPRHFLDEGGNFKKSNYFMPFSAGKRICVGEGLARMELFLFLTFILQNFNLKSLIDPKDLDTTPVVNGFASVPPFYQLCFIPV
Consider `COc1ccc(-c2coc3cc4oc(=O)cc(C)c4cc23)cc1F`, for which the AC50 is 3.55 µM (active). On to `O=S(=O)(O)c1cc(O)c2c(N=Cc3ccccc3O)cc(S(=O)(=O)O)cc2c1`, for which the AC50 was 1.58 µM (active). Same read-out and setting: to `CC12c3ccccc3C(c3ccccc31)C1C(=O)N(Cc3cccnc3)C(=O)C12` (configuration not stated) belongs 1.26 µM (active).

In the case of `COc1cc(C2C(C#N)=C(N)N(c3sc4c(c3C#N)CCCC4)C3=C2C(=O)CC(C)(C)C3)cc(OC)c1OC` (configuration not stated), the AC50 was 10 µM (active). Turning to `COC(=O)[C@H]1C[C@@H]1[C@H](NC(=O)c1cnccn1)c1ccccc1`, the “activity, negative = inhibition” value is -34.9%. Same read-out and setting: to `COC(=O)[C@@H]1C[C@H]1[C@@H](NC(=O)c1cnccn1)c1ccccc1` belongs -35%; to `C[C@@]1(C(=O)O)NCCc2cc(O)c(O)cc21`, -18.6%. In the case of `CCOC(=O)c1cnn(-c2nc(-c3cccc(F)c3)cs2)c1C(F)(F)F`, the AC50 was 2.82 µM (active).

On to `CC(Sc1nnc(C(C)N(C)C)n1-c1ccc(Cl)cc1)C(=O)Nc1ccc2c(c1)OCO2` (configuration not stated), for which the AC50 is 22.4 µM (active). Consider `O=C1CCCC=C1[C@@H](O)CCOC(c1ccccc1)(c1ccccc1)c1ccccc1`, for which the AC50 was 0.251 µM (active). Take `O=C(CCNS(=O)(=O)c1cccs1)N1CCc2ccccc2C1`: the AC50 is 2.24 µM (active). `CS(=O)(=O)N1CCC2(CC1)CN(c1ncccn1)C2`: the “activity, negative = inhibition” value was 13.9%. As for `O=S(=O)(c1ccccc1)N1CCC2(CC1)CN(c1ncccn1)C2`, the “activity, negative = inhibition” value was 15.6%. Consider `COc1ccc(Nc2cc(=O)n(C3CCCCC3)c(=O)[nH]2)c(OC)c1`, for which the AC50 was 10 µM (active). On to `CCN1C(=O)[C@H]2[C@H]3[C@H](O)[C@H](O)C/C(=N/OCC[C@H]4C=C[C@H](OC(C)=O)[C@@H](COC(C)=O)O4)[C@@H]3CC[C@@H]2C1=O`, for which the activity, negative = inhibition is 0.181% [at 11.4 µM]. Take `COc1cc(C2C(C(=O)OCCC#N)=C(C)NC3=C2S(=O)(=O)c2ccccc23)cc(OC)c1OC` (configuration not stated): the AC50 was 20 µM (active). The same measure, in the same setting: to `FC(F)(F)c1ccccc1-c1cncnc1NCc1cccnc1` belongs 2.51 µM (active); to `Cc1nc(NS(=O)(=O)c2ccc(Br)cc2)c2c3c(sc2n1)CCC3`, 3.55 µM (active). As for `COc1ccc(C(=O)Oc2cc(/C=N/NS(=O)(=O)c3ccc(C)cc3)ccc2OC)cc1`, the half-maximal activity concentration (AC50) is 1.78 µM (active).

Turning to `O=C(Nc1ccccc1)N1CC2(CCN(C(=O)c3cc(C(F)(F)F)cc(C(F)(F)F)c3)CC2)C1`, the “activity, negative = inhibition” value is 22.7%.

As to `CC(=O)NCCNc1ncncc1-c1ccccc1C`, the “activity, negative = inhibition” value was -36.2%. Consider `COc1c(F)c(F)c(C(=O)O)c(Nc2ccc(C)cc2)c1F`, for which the “activity, negative = inhibition” value was -14.2%. With `Cc1cccc(Oc2coc3cc(OC(=O)c4cccs4)ccc3c2=O)c1`, the AC50 is 3.98 µM (active). For `O=C(c1ccc(COc2ccc(F)cc2)o1)n1cccn1`, the AC50 was 3.55 µM (active). As to `COc1cccc(N2C(=O)C(CC(=O)Nc3ccccc3)N(C3CCCCC3)C2=O)c1` (configuration not stated), the AC50 is 4.47 µM (active). In the case of `Cc1nc(N=Nc2ccc(S(=O)(=O)O)cc2S(=O)(=O)O)c(COP(=O)(O)O)c(C=O)c1O`, the “activity, negative = inhibition” value is -12.3%.

For `Cc1cnc(CNc2ccnc(-c3ccoc3)n2)cn1`, the “activity, negative = inhibition” value was -24.7%. Regarding `O=C(O)c1ccc(NCc2nc3cc4ccccc4cc3[nH]2)cc1`, the activity, negative = inhibition was 60.6% [at 11.4 µM]. `Clc1ccccc1-c1ccc2ncnc(NCc3cccnc3)c2c1`: the AC50 was 0.01 µM (active).

For `Cl/C(=C\n1cncn1)c1ccc(Cl)cc1Cl`, the “activity, negative = inhibition” value was -25%. Regarding `COC(=O)CNC(=O)CCCCC(=O)NCC(=O)OC`, the “activity, negative = inhibition” value was -2.61%. The same measure, in the same setting: to `Cc1nc2sccn2c(=O)c1Cl` belongs -25.7%; to `C/C(=N/O)[C@@H]1C[C@H](CC(=O)O)C1(C)C`, 23% [at 11.4 µM]. On to `O=C(O)c1ccc2c(c1)C(=O)N(C(Cc1ccc(O)cc1)C(=O)O)C2=O` (configuration not stated), for which the “activity, negative = inhibition” value was -26.8%. Take `N#Cc1ccccc1-c1cncnc1NCc1cccnc1`: the “activity, negative = inhibition” value is -41.6%.

In the case of `CCc1ccccc1NC(=O)CSc1nc(-c2ccccc2)nn1C(=O)c1cccc([N+](=O)[O-])c1`, the AC50 is 0.398 µM (active).

As for `C[C@@H]1C(=O)N(C)C(=O)c2nc[nH]c21`, the “activity, negative = inhibition” value was 18%. On the same count and under the same terms, to `O=c1c(O)c(-c2ccc(O)c(O)c2)oc2cc(O)cc(O)c12` belongs 0.603% [at 25.6 µM]. Turning to `COCC(=O)N1CCC2(CC1)CN(C(=O)Nc1ccccc1)C2`, the AC50 is 5.01 µM (active).

For `CC(=O)Nc1ccc(N2C(=O)CC(c3ccccc3)CC2=O)cc1`, the “activity, negative = inhibition” value was 0.0834%.

As for `COc1ccc2[nH]cc(CCNc3nc(-c4ccc(N(C)C)cc4)nc4ccccc34)c2c1`, the AC50 was 7.94 µM (active). On to `COc1cc(/C=N/Nc2snc(SC)c2C#N)cc(OC)c1OC`, for which the AC50 is 14.1 µM (active). As to `COC(=O)C1CCN(c2cc(=O)n(C3CCCCC3)c(=O)[nH]2)CC1`, the AC50 was 3.98 µM (active). As to `O=C(O)c1ccccc1C(=O)Nc1nccs1`, the “activity, negative = inhibition” value was 22.9%. Take `COc1ccc(Cc2nnc(NC(=O)c3ccc(Cl)c([N+](=O)[O-])c3)s2)cc1`: the “activity, negative = inhibition” value is 14.1%. With `CCOC(=O)NNC1CC(=O)N(c2ccc(OC)cc2)C1=O` (configuration not stated), the “activity, negative = inhibition” value was 21.8%. With `CCOC(=O)c1c(NC(=O)Cn2nc([N+](=O)[O-])c(Br)c2C)sc2c1CCC(C)C2` (configuration not stated), the AC50 was 8.91 µM (active). For `O=C1C(=O)c2ccccc2C(O)=C1C(CCc1ccccc1)C1=C(O)c2ccccc2C(=O)C1=O`, the activity, negative = inhibition is 21.7% [at 11.4 µM]. `CC#CCOC(=O)c1c(C)nc2sc3c(c2c1N)CC[C@@H](O)C3`: the AC50 is 25.1 µM (active).

For `CCCCCCCCC(=O)N/N=C/c1cccc(Br)c1`, the AC50 is 2 µM (active).

As to `CCc1ccc2[nH]c(O)c(N=Nc3nc(-c4ccccc4)cs3)c2c1`, the AC50 was 15.8 µM (active).

For the compound `CC(CCc1ccccc1)NC(=O)/C=C/c1ccccc1` (configuration not stated), the AC50 is 8.91 µM (active). Regarding `COc1cccc(-c2nccc(NCc3ccccc3)n2)c1`, the AC50 is 7.94 µM (active). For the compound `CC[C@H]1CC[C@H]2[C@@H]3CC=C4C[C@H](OC(C)=O)[C@@H](N)C[C@@]4(C)[C@H]3CC[C@@]12C`, the activity, negative = inhibition is 22.6% [at 11.4 µM].

In the case of `COc1ccc(NC(=O)CSc2nnc(C3CC3)n2-c2ccccc2)cc1`, the AC50 was 20 µM (active). The same measure, in the same setting: to `CCCCN(C(=O)Nc1ccc(OCC)cc1)C1CCN(C(C)=O)CC1` belongs “inactive”; to `NNC(=O)CCc1ccc2ccc3ccccc3c2c1`, 0.251 µM (active). Take `COc1ncc2nc(-c3cccc(C#N)c3)c(=O)n(CCC#N)c2n1`: the “activity, negative = inhibition” value is -0.249%. Same read-out and setting: to `Cc1cnc(CNc2ncncc2-c2ccccc2CN(C)C)cn1` belongs -14.6%. In the case of `Cn1cc(-c2nc3cnc(N4CCNCC4)nc3n(CCc3ccccc3)c2=O)c2ccccc21`, the AC50 was 2 µM (active). In the case of `Cc1ccccc1C(=O)NNC(=O)c1ccoc1C`, the “activity, negative = inhibition” value is -22.2%. Take `Cc1cc2cc(CNC(=O)CC(C)C)ccc2n1C`: the AC50 was 11.2 µM (active). As to `CC(C)(C)NC[C@H](O)COc1cccc2c1CCC(=O)N2`, the “activity, negative = inhibition” value is 1.37% [at 25.6 µM]. In the case of `N#Cc1ccc(CN2CCCC3(CCN(C(=O)c4cccc(F)c4)CC3)C2)cc1`, the “activity, negative = inhibition” value was -33.4%. For `Nc1nonc1-c1nc2ccccc2n1Cc1ccc(F)cc1Cl`, the AC50 is 0.0794 µM (active).

`O=C(c1cccs1)n1nc(-c2ccc(Cl)cc2)nc1NCc1ccco1`: the AC50 is 14.1 µM (active). Regarding `O=C(c1ccco1)N1CCC2(CCN(Cc3ccncc3)CC2)CC1`, the “activity, negative = inhibition” value is -37.6%. Turning to `O=C(Nc1ccccc1C(=O)NCC1CCCO1)c1ccc(Cl)cc1Cl` (configuration not stated), the AC50 is 14.1 µM (active).

For the compound `Cc1ccc(C(=O)N2C3C=CC(C3)C2(C(F)(F)F)C(F)(F)F)cc1` (configuration not stated), the AC50 was 15.8 µM (active). With `Cc1ccccc1-n1nc2c(c1NC(=O)c1ccc(S(=O)(=O)N(C)C)cc1)CSC2`, the “activity, negative = inhibition” value is -4.86%. On to `COc1ccc(-c2nc3cnc(Nc4cccc(OC)c4)nc3n(CCC#N)c2=O)cc1`, for which the “activity, negative = inhibition” value was -34.1%.

Consider `C[C@@H](C(=O)Nc1ccc2ccccc2c1)[C@H]1C[C@]1(C)[C@H](NP(=O)(c1ccccc1)c1ccccc1)c1ccccc1`, for which the AC50 was 10 µM (active).

`Cc1ccc(C(C)C)n1C(=O)OC(C)(C)C`: the activity, negative = inhibition was 4.81% [at 11.4 µM]. As to `COC(=O)c1sccc1NC(=O)c1cc(-c2cc(C)ccc2C)nc2ccccc12`, the AC50 was 2.51 µM (active). For `CCC(=O)Nc1cccc(NC(=O)CSc2nnnn2Cc2ccccc2)c1`, the AC50 is 10 µM (active). With `O=C(c1cccc(F)c1)N1CCC2(CCCN(Cc3ccccc3)C2)CC1`, the “activity, negative = inhibition” value is -17%. In the case of `CCS(=O)(=O)c1ccc(C(=O)Nc2ccccc2)c(Cl)c1Cl`, the AC50 was 11.2 µM (active). With `Cc1noc(C)c1-c1cncnc1NCc1ccccc1`, the “activity, negative = inhibition” value was -36.3%. In the case of `COCC(=O)N1CCC2(CC1)CCN(C(=O)Nc1cccc(F)c1)CC2`, the “activity, negative = inhibition” value is -28.3%. Consider `CN(C)Cc1ccccc1-c1cncnc1NCc1cccnc1`, for which the “activity, negative = inhibition” value is -37%. As for `Cc1cnc(CNc2ncncc2-c2ccccc2C#N)cn1`, the “activity, negative = inhibition” value is -25.8%. Consider `Cc1cc2c(cc1S(N)(=O)=O)S(=O)(=O)CCC2`, for which the AC50 entry was “inactive”. On the same count and under the same terms, to `c1cc2c(cc1C1CCCCC1)c1c3n2CCN[C@H]3CCC1` belongs 1 µM (active); to `COCOc1cc(OC)ccc1C(=O)/C=C\c1ccc2c(c1)OCO2`, 0.1 µM (active); to `Cc1[nH]nc(Nc2ccccc2)c1[N+](=O)[O-]`, 14.1 µM (active). The same measure, in the same setting: to `Cc1ccc(CNC(=O)C2CC(c3ccccc3[N+](=O)[O-])=NO2)o1` (configuration not stated) belongs 7.94 µM (active). For `Cc1c(C2CCN(CCc3ccccc3)CC2)noc1-c1ccc(Cl)cc1`, the “activity, negative = inhibition” value was -37.6%. The same measure, in the same setting: to `Fc1cccc(C2NC(=S)NC3=C2N2CCC3CC2)c1` (configuration not stated) belongs 7.94%; to `Clc1ccc2c(c1)N=C(N1CCNCC1)c1ccccc1N2`, 22.9%. Consider `CC1CCCC(C)N1C(=O)c1cc(-c2ccc(Cl)c(Cl)c2)on1` (configuration not stated), for which the AC50 was 11.2 µM (active). As for `Nc1c2c(nc3ccccc13)CCC[C@H]2O`, the “activity, negative = inhibition” value is -11.2%. The same measure, in the same setting: to `Cc1sc(NC(=O)C2CCCCC2C(=O)O)c(C(N)=O)c1C` (configuration not stated) belongs 7.52%. Regarding `Cc1nc(S(=O)(=O)N(C)c2ccccc2)c(C#N)c(C)c1Cl`, the AC50 was 6.31 µM (active). As to `O=C(c1ccco1)N1CCC2(CCCN(Cc3ccccc3)C2)CC1`, the “activity, negative = inhibition” value is 32.8%. On the same count and under the same terms, to `O=C(c1cccc(F)c1)N1CCC2(CC1)CN(Cc1ccccc1)C2` belongs -38.8%; to `O=C(c1cccc(F)c1)N1CCC2(CCCN(Cc3cc(C(F)(F)F)cc(C(F)(F)F)c3)C2)CC1`, -21.3%.

With `OCCCSCCO`, the activity, negative = inhibition was 18.7% [at 11.4 µM]. For the compound `C=CCNCCCCOc1c(Cl)cc(C)cc1Br`, the AC50 is 8.91 µM (active). As to `CN(C)c1ccc(O)c2c1C[C@H]1C[C@H]3[C@@H](N(C)C)C(=O)C(C(N)=O)=C(O)[C@]3(O)C(=O)C1=C2O`, the “activity, negative = inhibition” value was -11.3% [at 25.6 µM]. As for `O=C(CSCc1ccccc1Cl)NNC(=S)Nc1ccccc1`, the AC50 was 2.24 µM (active). Turning to `Cn1c(=O)c(CCc2ccccc2)nc2cnc(Nc3ccccc3)nc21`, the AC50 was 15.8 µM (active).

Regarding `Cc1ccc(SCC(=O)Nc2cccc(NC(=O)c3ccco3)c2)cc1`, the concentration at half-maximal activity (AC50) was 7.08 µM (active).
